An excerpt weighted towards active compounds, which were near 17% of everything screened.
TDP1 cell noCPT – qHTS for Inhibitors of human tyrosyl-DNA phosphodiesterase 1 (TDP1): qHTS in cells in absence of CPT. DT40 Tdp1-/- hTDP1 cells, no CPT, ATP luminescence, 48 h. 420,000 compounds, 15% hits. Potency, µM (titrated, usually from 46.2 µM), for inactives: at the highest dose activity change, negative = growth inhibition, most hits filed as inhibitors. AID 686978, 2013; note: % is set by controls: 0 for no effect and ±100 for the full control effect; nearly all actives have a fitted effect of over 55% in size
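Chicken DT40 Tdp1-/- cells complemented with human TDP1, screened without camptothecin (DMSO vehicle only), 400 cells/well. Compounds pin-transferred, cells incubated at 37 °C for at least 48 hr. Growth read as ATP-dependent luminescence (CellTiter-Glo, 30 min at RT).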
DT40 TDP1 CPT – growth inhibition of DT40 Tdp1-/-;hTDP1 cells with camptothecin (screen for TDP1 inhibitors) | Potency, µM (highest dose often 46.2 µM), for the others: at the top dose activity change, negative = growth inhibition, hits mostly inhibitors | 420,000 compounds, 12% hits | chicken DT40 Tdp1-/-;hTDP1 cells + 20 nM CPT, ATP luminescence, 48 h; note: % is set by controls: 0 for no effect and ±100 for the full control effect; nearly all actives have a fitted effect of over 55% in size
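Chicken DT40 Tdp1-/- cells stably complemented with human TDP1 were seeded at 400 cells/well in medium containing 20 nM camptothecin, exposed to pin-transferred compounds, and grown at 37 °C for at least 48 hr. Viability was read as ATP luminescence.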
TGFb SMAD3 inh – blocks TGF-b signaling. HepG2 CAGA-GFP TGF-b/SMAD3 reporter, GFP fluorescence, 18 h; TGF-beta stimulated, 500 pg/mL final. Potency, µM (top dose mostly 46.1 µM), for inactives: top-dose activity, negative = inhibition, usual class: inhibitors. 410,000 compounds, 1.2% hits; note: % is set by controls: 0 for no effect and ±100 for the full control effect; nearly all actives have a fitted effect of over 65% in size
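Cell-based qHTS in HEPG2 carrying a CAGA-GFP Smad reporter; compounds added before 500 pg/mL final TGF-beta, 18 h incubation at 37 degrees C, GFP fluorescence quantified per cell by imaging cytometry.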
HepG2 tox – HepG2 cytotoxicity, counter-screen for TGF-b inhibitors; 410,000 compounds, 0.76% hits; HepG2 CAGA-GFP viability, ATP luminescence, 18 h; AID 588856; Potency, µM (doses to about 46.1 µM), inactives show top-dose activity change, negative = cytotoxicity, hits mostly cytotoxic
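CellTiter-Glo luminescence gave cytotoxicity after 18 hours at 37 degrees C. The cells were HepG2 CAGA-GFP in 1% FBS DMEM, stimulated with 500 pg/mL TGF-beta after compound addition. %Activity was normalised to no-cell wells (complete cell-killing) and DMSO (no toxicity), and curves were fitted and classified.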
HT1080 IDH1KD tx – kills HT-1080 cells with IDH1 knockdown | HT-1080 IDH1 knockdown viability, ATP luminescence, 48 h | Potency, µM (top dose mostly 46.1 µM), for the others: at the top dose activity, negative = toxicity, actives largely listed as cytotoxic | 360,000 compounds, 2% hits | AID 686971;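 note: 0% = DMSO wells and -100% = cell-free medium wells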
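Assay cells: HT-1080 with IDH1 knockdown, 750 per well, RPMI/5% FBS. Exposure: 48 h at 37 °C following 2 h pre-incubation. Read: CellTiter-Glo luminescence; fitted concentration-response, curve class assigned.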
HT1080-NT tox – kills 2HG-producing HT-1080-NT fibrosarcoma cells; 360,000 compounds, 1.6% hits; HT-1080-NT fibrosarcoma viability, CellTiter-Glo ATP luminescence, 48 h; Potency, µM (doses to about 46.1 µM), for inactives: at the top dose activity, negative = less viability, usual class: cytotoxic; AID 686970;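 note: NT is the 2HG producing partner of a matched IDH1 knockdown line; 0% = DMSO-treated cells and -100% = media-only wells without cells; nearly all actives have a fitted effect of over 55% in size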
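Viability of the 2HG-overproducing fibrosarcoma line after 48 hours of compound exposure at 37 degrees C was determined by luminescence with CellTiter-Glo, and concentration-effect curves were then fitted and categorized.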
* hit, by the source's call. Calls come from the whole dose curve; as a rule, active = well fitted curve in the direction sought with a large enough effect; inconclusive = small, poorly fitted or top-dose-only effect, or another doubt; inactive = no such curve, though single readings can be large; an effect the other way counts as inactive or inconclusive. Potency is the fitted concentration of half-maximal effect.

Results for COc1ccc(NC(=O)CN2CCN(S(=O)(=O)c3ccc(Cl)cc3)CC2)cc1 ?
TDP1 cell noCPT: inconclusive; DT40 TDP1 CPT: -29%; TGFb SMAD3 inh: -27%; HepG2 tox: 5%; HT1080 IDH1KD tx: -10%; HT1080-NT tox: 7%

Results for Cc1ccc(CN(Cc2ccco2)C(=O)COc2cc(C)c(Cl)c(C)c2)cc1 ?
TDP1 cell noCPT: 13µM*; DT40 TDP1 CPT: 21µM*; TGFb SMAD3 inh: inconclusive; HepG2 tox: -52%

How did Cc1ccc(C)c(S(=O)(=O)N2CCN(Cc3ccc(O)c4ncccc34)CC2)c1 do in these assays?
TDP1 cell noCPT: 5.8µM*; DT40 TDP1 CPT: 5.8µM*; TGFb SMAD3 inh: inconclusive; HepG2 tox: 5%; HT1080 IDH1KD tx: inconclusive; HT1080-NT tox: inconclusive

What do the screens show for `Cn1c(-c2csc(-c3ccccc3)n2)n[nH]c1=S`?
TDP1 cell noCPT: inconclusive; DT40 TDP1 CPT: inconclusive; TGFb SMAD3 inh: -12%; HepG2 tox: -12%; HT1080 IDH1KD tx: 1%; HT1080-NT tox: 19%

What do the screens show for `CN(c1ccccc1)S(=O)(=O)c1cccc(NC(=O)c2cc(=O)c3ccccc3o2)c1`?
TDP1 cell noCPT: 12µM*; DT40 TDP1 CPT: 16µM*; TGFb SMAD3 inh: 7%; HepG2 tox: -7%; HT1080 IDH1KD tx: -26%; HT1080-NT tox: -20%

What do the screens show for `CCOC(=O)CSc1nnc(CNC(=O)c2ccc(OC)cc2)n1C1CCCCC1`?
TDP1 cell noCPT: 6%; DT40 TDP1 CPT: inconclusive; TGFb SMAD3 inh: -1%; HepG2 tox: -5%; HT1080 IDH1KD tx: 1%; HT1080-NT tox: 6%

What do the screens show for `COc1cc(NC(=O)c2cccs2)c(OC)cc1NC(=O)c1cccs1`?
TDP1 cell noCPT: -4%; DT40 TDP1 CPT: 8%; TGFb SMAD3 inh: 13%; HepG2 tox: -4%; HT1080 IDH1KD tx: 9%; HT1080-NT tox: 9%

How did O=C(Nc1ccccc1N1CCOCC1)c1ccc(Br)o1 do in these assays?
TDP1 cell noCPT: 23µM*; DT40 TDP1 CPT: 21µM*; TGFb SMAD3 inh: 1%; HepG2 tox: -24%; HT1080 IDH1KD tx: 11%; HT1080-NT tox: -8%

What do the screens show for `O=C1[C@H](Cc2ccccc2)NCCCC[C@H](c2ccco2)N1Cc1ccccc1`?
TDP1 cell noCPT: 21µM*; DT40 TDP1 CPT: 13µM*; TGFb SMAD3 inh: inconclusive; HepG2 tox: -97%; HT1080 IDH1KD tx: inconclusive; HT1080-NT tox: inconclusive

What do the screens show for `Clc1ccccc1OCCn1nnc2ccccc21`?
TDP1 cell noCPT: -5%; DT40 TDP1 CPT: 8%; TGFb SMAD3 inh: -7%; HepG2 tox: 21%; HT1080 IDH1KD tx: -1%; HT1080-NT tox: -2%

Results for COc1ccc(NC(=O)Cc2coc3cc(C)cc(C)c23)c(OC)c1 ?
TDP1 cell noCPT: inconclusive; DT40 TDP1 CPT: 21µM*; TGFb SMAD3 inh: 0%; HepG2 tox: -11%

How did O=C(Cn1c(=O)oc2cc(S(=O)(=O)N3CCCCC3)ccc21)Nc1cccc(Cl)c1 do in these assays?
TDP1 cell noCPT: 9.2µM*; DT40 TDP1 CPT: 8.2µM*; TGFb SMAD3 inh: inconclusive; HepG2 tox: -26%

How did COc1ccccc1-c1cc2nc(C)c(CCC(=O)NCCc3ccc(SC)cc3)c(C)n2n1 do in these assays?
TDP1 cell noCPT: 21µM*; DT40 TDP1 CPT: inconclusive; TGFb SMAD3 inh: -2%; HepG2 tox: -22%

What do the screens show for `Cc1cc(C(=O)Nc2c(C)nn(Cc3ccccc3Cl)c2C)no1`?
TDP1 cell noCPT: -12%; DT40 TDP1 CPT: -27%; TGFb SMAD3 inh: -4%; HepG2 tox: -2%; HT1080 IDH1KD tx: -26%; HT1080-NT tox: 1%

What do the screens show for `O=C(CCNS(=O)(=O)c1cccs1)NC1CCN(Cc2ccccc2)CC1`?
TDP1 cell noCPT: -2%; DT40 TDP1 CPT: -1%; TGFb SMAD3 inh: 1%; HepG2 tox: -3%; HT1080 IDH1KD tx: 6%; HT1080-NT tox: 2%

What do the screens show for `Cc1nc(N2CCOCC2)c2c(C)c(C(=O)Nc3ccc(F)cc3Cl)sc2n1`?
TDP1 cell noCPT: 1%; DT40 TDP1 CPT: -9%; TGFb SMAD3 inh: 15%; HepG2 tox: 11%; HT1080 IDH1KD tx: 14%; HT1080-NT tox: 22%

What do the screens show for `COc1ncc(-c2ccc(N3C(c4ccsc4)=Cc4ccccc4C3CC(C)=O)cc2)cn1` (stereo not drawn)?
TDP1 cell noCPT: inconclusive; DT40 TDP1 CPT: inconclusive; HT1080 IDH1KD tx: -8%; HT1080-NT tox: -5%

What do the screens show for `Cc1ccc(NC(=O)CCl)c(C)c1`?
TDP1 cell noCPT: 26µM*; DT40 TDP1 CPT: inconclusive; TGFb SMAD3 inh: 15%; HepG2 tox: -14%; HT1080 IDH1KD tx: inconclusive; HT1080-NT tox: inconclusive

What do the screens show for `CCC(=O)N1CCc2cc(S(=O)(=O)CCC(=O)N3CCN(c4ccc(Cl)cc4)CC3)ccc21`?
TDP1 cell noCPT: 4.1µM*; DT40 TDP1 CPT: 8.2µM*; TGFb SMAD3 inh: inconclusive; HepG2 tox: -15%; HT1080 IDH1KD tx: -24%; HT1080-NT tox: -15%

Results for CCn1c(=O)cc(SCC(=O)NCc2ccccc2OC)c2ccccc21 ?
TDP1 cell noCPT: 23µM*; DT40 TDP1 CPT: inconclusive; TGFb SMAD3 inh: 7%; HepG2 tox: -26%

Results for Cc1cc(=O)n(CC(=O)NC(C)c2ccccc2)c2c1c(C)nn2C (stereo not drawn) ?
TDP1 cell noCPT: 8.2µM*; DT40 TDP1 CPT: 15µM*; TGFb SMAD3 inh: inconclusive; HepG2 tox: -24%

Compound activity as filed in PubChem BioAssay.
